This passage reports Potency and outcome results from PubChem BioAssay (Tox21).

The nature of test [1]: Nuclear factor erythroid 2-related factor 2/antioxidant responsive element (Nrf2/ARE) small molecule agonists: qHTS cell viability counter screen in human keratinocytes (AID 1919968; active means well fitted cell-killing curve with a large enough effect in the repeat runs; further: nearly all actives have a fitted effect of over 55% in size). The gist of the method: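 HaCaT ARE reporter line, 1,500 cells/well; 5 h settle, 37 C/5% CO2; cpd in DMSO pinned; 23 h exposure; CellTiter-Fluor, 1 h; fluorescence.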
Test [2] can be described thus: Nuclear factor erythroid 2-related factor 2/antioxidant responsive element (Nrf2/ARE) small molecule agonists: luciferase reporter gene qHTS assay in human keratinocytes (AID 1919969). Further: nearly all actives have a fitted effect of over 35% in size. Further: potency means the concentration at half of the fitted maximal effect.
Test [3] in a line: G protein-coupled receptor (GPCR) small molecule agonists, calcium flux assay: HEK293 wild type cell line counter screen (AID 1920065). Put shortly: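 Kinetic fluorescence at Ex/Em 480/540, recorded every second over 3 min, served as the read-out after compound addition. Each compound was tested at 15 concentrations in triplicate on cells pre-loaded with calcium dye for 1 h.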

Test [4] can be described thus: p53 small molecule agonists, cell-based qHTS assay with human liver microsomes (AID 1963577).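 Further: p53 response element beta-lactamase reporter cells with liver microsomes plus NADPH.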 Put shortly:
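Metabolically competent format: test substances, human liver microsomes and NADPH (both 0.5 mg/mL final) incubated with p53RE-bla cells 16 h at 37 C. Beta-lactamase reporter signal then quantified by fluorescence.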

A short description of test [5]: p53 small molecule agonists, cell-based qHTS assay with rat liver microsomes (AID 1963578). The gist of the method: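 Each plate received p53RE-bla cells, then compound, then rat liver microsomes and NADPH (both 0.5 mg/mL final). Plates were held 16 h at 37 C, and beta-lactamase activity was detected with LiveBLAzer over 2 h.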
Test [6] is described as follows: p53 small molecule agonists, cell-based qHTS assay with human liver microsomes: qHTS cell viability counter screen (AID 1963579). Further: nearly all actives have a fitted effect of over 45% in size. Further: potency means the concentration at half of the fitted maximal effect. The gist of the method:
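Tox21 library compounds, delivered from DMSO stocks, were tested on p53RE-bla cells together with 0.5 mg/mL human liver microsomes and 0.5 mg/mL NADPH (final) over 16 h at 37 C; CellTiter-Glo luminescence served as the cytotoxicity measure.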

Test [7] in a line: p53 small molecule agonists, cell-based qHTS assay with rat liver microsomes: qHTS cell viability counter screen (AID 1963580). Further: nearly all actives have a fitted effect of over 45% in size. The gist of the method: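 p53RE-bla HCT-116 cells (4,000/well) rested 5 h at 37 C, then given Tox21 compounds in DMSO with rat liver microsomes (0.5 mg/mL final) plus NADPH (0.5 mg/mL final) for 16 h at 37 C. Viability read by CellTiter-Glo luminescence after 30 min at room temperature.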

Test [8] in a line: p53 small molecule agonists, cell-based qHTS assay: qHTS cell viability counter screen (AID 1963581). Further: nearly all actives have a fitted effect of over 45% in size. Put shortly:
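HCT-116 p53RE-bla cells, 4,000/well, plated 5 h before compound pin transfer; 16 h at 37 C; bla substrate 2 h RT; then CellTiter-Glo, 30 min RT, luminescence.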

The nature of test [9]: p53 small molecule agonists, cell-based qHTS assay (AID 1963582; active means well fitted activation curve with a large enough effect in the signal ratio in the repeat runs, not every such curve was filed as active; the % refers to the signal ratio). Put shortly:
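Reporter line: p53RE-bla. Pre-incubation 5 h, 37 C, 5% CO2; compound (DMSO, pin tool) 16 h, 37 C; B/G FRET substrate 2 h RT; fluorescence intensity read.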

Test [10] addresses 5-hydroxytryptamine receptor 2A (Homo sapiens) (UniProt P28223). Briefly: 5-hydroxytryptamine receptor 2A (HTR2A) small molecule antagonists, cell-based qHTS assay (AID 1963586). Further: nearly all actives have a fitted effect of over 45% in size. The gist of the method: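 Antagonist-mode intracellular calcium assay: DOI (4 nM) added after 5 min compound pre-incubation at room temperature to dye-loaded HTR2A-CHO cells. Fluorescence followed for 3 min, sampled every second.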

Test [11] has the same target. Briefly: 5-hydroxytryptamine receptor 2A (HTR2A) small molecule agonists, cell-based qHTS assay (AID 1963587). Further: nearly all actives have a fitted effect of over 30% in size. Put shortly: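 HTR2A-CHO cells, plated 18 h at 37 C/5% CO2, dye-loaded 1 h at 37 C; compounds in DMSO added by pin tool (agonist mode). Intracellular calcium flux read as kinetic fluorescence on FDSS over 2 min at 1 s intervals.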
The target in test [12] is Muscarinic acetylcholine receptor M1 (Homo sapiens) (UniProt P11229). Nature of the test: Cholinergic receptor muscarinic 1 (CHRM1) small molecule antagonists, cell-based qHTS assay (AID 1963588). Further: nearly all actives have a fitted effect of over 40% in size. Put shortly: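 CHRM1-CHO calcium-flux assay, antagonist mode. Cells were seeded 18 h, dye-loaded 1 h at 37 C and given compound for 5 min at RT, then acetylcholine was added at 50nM. FDSS fluorescence was read 3 min; 15 concentrations, three runs.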
Sequence of Muscarinic acetylcholine receptor M1 (Homo sapiens) (P11229 whole entry, looked up): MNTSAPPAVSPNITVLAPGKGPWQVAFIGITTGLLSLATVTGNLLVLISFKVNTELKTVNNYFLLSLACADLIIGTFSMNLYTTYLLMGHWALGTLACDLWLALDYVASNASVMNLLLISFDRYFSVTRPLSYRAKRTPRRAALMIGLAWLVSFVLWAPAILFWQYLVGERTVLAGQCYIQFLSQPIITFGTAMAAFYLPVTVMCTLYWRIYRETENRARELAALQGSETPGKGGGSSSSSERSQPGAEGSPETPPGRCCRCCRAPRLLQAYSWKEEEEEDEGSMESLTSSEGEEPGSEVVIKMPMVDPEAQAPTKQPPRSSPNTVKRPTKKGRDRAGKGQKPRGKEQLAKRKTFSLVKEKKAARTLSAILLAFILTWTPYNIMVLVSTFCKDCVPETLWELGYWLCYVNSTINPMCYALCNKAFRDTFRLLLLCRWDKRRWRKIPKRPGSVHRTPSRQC

The target is the same in test [13]. Briefly: Cholinergic receptor muscarinic 1 (CHRM1) small molecule agonists, cell-based qHTS assay (AID 1963589). Further: nearly all actives have a fitted effect of over 35% in size. Put shortly:
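Human M1 in stable CHO line; 18 h plating, 1 h dye load 37 C; cpd added (agonist mode); Ca2+ fluorescence kinetic read, 1 s intervals; 15 conc, 3 runs.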

Test [14] is described as follows: cAMP Responsive Elements (CRE) small molecule antagonists, cell-based qHTS assay (AID 1963591; active means well fitted inhibition curve with a large enough effect in the signal ratio in the repeat runs, not every such curve was filed as active; the % refers to the signal ratio). Put shortly:
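Beta-lactamase reporter read by FRET substrate (LiveBLAzer B/G) after 2 h at room temperature. CRE-bla HEK293T cells had received compound plus 0.25 uM (final) NKH477 for 3 h at 37 °C.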

Test [15] addresses Beta-2 adrenergic receptor (Homo sapiens) (UniProt P07550). Briefly: Adrenergic beta2 receptor (ADRB2) small molecule antagonists, cell-based qHTS assay (AID 1963592). Further: series mostly up to about 92 µM; nearly all actives have a fitted effect of over 50% in size. The gist of the method:
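Cells (CHO, stable ADRB2 overexpression) incubated 18-20hr at 37C; compounds added from DMSO; agonist mix (1nM isoproterenol, 100uM IBMX, 25uM Ro-20-1724) added; 0.5hr RT; d2-cAMP and anti-cAMP-cryptate added; 1hr RT; 665/615 nm read.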

Test [16] shares this target. Nature of the test: Adrenergic beta2 receptor (ADRB2) small molecule agonists, cell-based qHTS assay (AID 1963593).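 Further: CHO cells stably overexpressing human ADRB2.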 The gist of the method:
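CHO cells stably over-expressing ADRB2 were plated overnight at 37C, then dosed with compounds plus a stimulation mix containing 100uM IBMX and 25uM Ro-20-1724 for 0.5hr at room temperature. cAMP was measured by HTRF competition, 1hr.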

For test [17], the target named is D(2) dopamine receptor (Homo sapiens) (UniProt P14416). Briefly: Dopamine D2 receptor (DRD2) small molecule agonists, cell-based qHTS assay (AID 1963594). Further: nearly all actives have a fitted effect of over 35% in size. Put shortly:
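HEK293 cells stably expressing DRD2 were cultured 24 h at 37 C, then given Ro20-1724 (0.1 mM final) and compounds for 10 min at room temperature. NKH477 (200nM) was then added for 30 min. cAMP was read by HTRF.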

Test [18] has the same target. Briefly: Dopamine D2 receptor (DRD2) small molecule antagonists, cell-based qHTS assay (AID 1963595; active means well fitted inhibition curve with a large enough effect in the signal ratio in the repeat runs, with a control signal flat; the % refers to the signal ratio). Put shortly: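 Human DRD2 antagonist qHTS measuring cAMP by HTRF. The cells are exposed to compound for 10 min, then to NKH477 (200 nM) and quinpirole (12 nM) for 30 min at RT, with Ro20-1724 (0.1 mM) present throughout.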
Test [19] in a line: cAMP Responsive Elements (CRE) small molecule agonists, cell-based qHTS assay (AID 1963590). Put shortly: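 HEK 293T CRE-bla, 2,000 cells/well, 18 h preincubation 37 C/5% CO2; cpds (DMSO) pinned, 3 h; LiveBLAzer B/G FRET substrate, 2 h RT.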
Test [20] addresses Gonadotropin-releasing hormone receptor (Homo sapiens) (UniProt P30968). Briefly: Human gonadotropin-releasing hormone receptor (GnRHR) small molecule agonists, calcium flux assay in GnRHR-HEK293 cells (AID 1920063). Further: nearly all actives have a fitted effect of over 35% in size. Put shortly: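 GnRHR-HEK293, 1500 cells/well, 18 h 37 C/5% CO2; Ca dye 1 h 37 C; cpd pinned (DMSO), agonist mode; kinetic FL 480/540, 3 min, 1 s reads; 15 conc, n=3.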

Molecules are shown by their SMILES. Unmarked numbers belong to inactive results. Records with an inconclusive call do not appear. Active and inactive are the calls of the source. Unless noted, the call rests on the fitted dose curve.

Sequence of Beta-2 adrenergic receptor (Homo sapiens) (P07550 whole entry, looked up): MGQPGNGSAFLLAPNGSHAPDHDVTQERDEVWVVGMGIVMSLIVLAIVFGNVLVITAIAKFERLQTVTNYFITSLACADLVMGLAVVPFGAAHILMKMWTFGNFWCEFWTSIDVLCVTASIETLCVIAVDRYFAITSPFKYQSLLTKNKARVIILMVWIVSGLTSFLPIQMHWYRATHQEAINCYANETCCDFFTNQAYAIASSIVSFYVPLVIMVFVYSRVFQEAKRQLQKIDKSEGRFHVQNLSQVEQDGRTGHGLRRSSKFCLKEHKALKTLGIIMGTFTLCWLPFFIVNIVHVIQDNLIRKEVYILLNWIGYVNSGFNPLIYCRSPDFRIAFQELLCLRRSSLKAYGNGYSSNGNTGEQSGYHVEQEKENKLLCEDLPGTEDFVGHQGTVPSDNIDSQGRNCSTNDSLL
Sequence of D(2) dopamine receptor (Homo sapiens) (P14416 whole entry, looked up): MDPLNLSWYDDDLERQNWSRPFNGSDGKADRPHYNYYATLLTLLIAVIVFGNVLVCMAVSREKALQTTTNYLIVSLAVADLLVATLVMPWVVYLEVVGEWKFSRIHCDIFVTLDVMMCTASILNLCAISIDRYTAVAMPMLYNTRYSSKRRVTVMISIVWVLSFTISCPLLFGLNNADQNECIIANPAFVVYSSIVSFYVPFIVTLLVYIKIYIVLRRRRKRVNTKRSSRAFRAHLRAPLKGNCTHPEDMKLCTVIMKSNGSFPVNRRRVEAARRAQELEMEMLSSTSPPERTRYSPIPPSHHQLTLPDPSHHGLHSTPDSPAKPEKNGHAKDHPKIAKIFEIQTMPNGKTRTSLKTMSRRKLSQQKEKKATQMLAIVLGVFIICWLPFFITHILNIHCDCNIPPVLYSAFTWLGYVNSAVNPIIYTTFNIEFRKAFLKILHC
Sequence of 5-hydroxytryptamine receptor 2A (Homo sapiens) (P28223 whole entry, looked up): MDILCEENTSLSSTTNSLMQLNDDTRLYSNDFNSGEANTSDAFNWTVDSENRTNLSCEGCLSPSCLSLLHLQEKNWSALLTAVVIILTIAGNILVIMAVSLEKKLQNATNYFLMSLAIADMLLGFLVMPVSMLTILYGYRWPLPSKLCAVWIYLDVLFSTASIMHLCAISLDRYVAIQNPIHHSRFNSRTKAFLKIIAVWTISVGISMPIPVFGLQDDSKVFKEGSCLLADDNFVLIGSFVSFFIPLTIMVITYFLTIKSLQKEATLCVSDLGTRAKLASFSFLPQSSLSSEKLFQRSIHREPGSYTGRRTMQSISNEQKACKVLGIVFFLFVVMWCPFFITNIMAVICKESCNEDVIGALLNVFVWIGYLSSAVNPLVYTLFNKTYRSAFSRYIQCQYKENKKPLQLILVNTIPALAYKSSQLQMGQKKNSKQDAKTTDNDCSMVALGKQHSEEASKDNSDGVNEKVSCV
Sequence of Gonadotropin-releasing hormone receptor (Homo sapiens) (P30968 whole entry, looked up): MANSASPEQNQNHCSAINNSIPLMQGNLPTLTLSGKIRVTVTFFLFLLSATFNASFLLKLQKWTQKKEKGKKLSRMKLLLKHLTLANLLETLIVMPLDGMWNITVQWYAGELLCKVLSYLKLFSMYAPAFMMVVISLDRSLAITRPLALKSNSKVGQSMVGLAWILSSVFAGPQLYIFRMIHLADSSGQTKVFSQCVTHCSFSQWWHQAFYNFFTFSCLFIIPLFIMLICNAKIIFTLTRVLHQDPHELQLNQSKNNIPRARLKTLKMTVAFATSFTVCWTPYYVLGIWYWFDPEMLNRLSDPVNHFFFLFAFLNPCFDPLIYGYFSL

For `O=C(O)c1cc(Cl)cc([N+](=O)[O-])c1Cl`, the Potency entry in test [1], in test [2], in [4], in test [5], in test [6] and in [7] was “inactive” in each case. In addition, the Potency entry in [8], in [9], in test [10], in test [11], in [12] and in test [13] was “inactive” each time. Moreover, the Potency result in test [14], in test [15], in test [16], in [17] and in [18] was “inactive” in each case. For the same compound, the outcome in test [3] was inactive.

As for `CC(C)Nc1cccnc1N1CCN(C(=O)c2cc3cc(NS(C)(=O)=O)ccc3[nH]2)CC1`, the Potency entry in [1], in test [2], in test [4], in [5], in [6] and in test [7] was “inactive” in each case. The Potency entry in test [8], in test [9], in [10], in test [11], in test [12] and in test [13] was “inactive” each time. The Potency entry in test [19], in [15] and in test [18] was “inactive” in each case. Further, the outcome in [3] was inactive.

In the case of `CCOC(=O)CC`, the Potency result in test [1], in [2], in [4], in test [5], in [6] and in [7] was “inactive” throughout. Further, the Potency entry in test [8], in test [9], in test [10], in test [11], in [12] and in [13] was “inactive” throughout. Besides, the Potency result in test [19], in test [14], in test [17] and in test [18] was “inactive” each time. Besides, the result in test [3] was inactive.

For `O=S1OCCO1`, the Potency result in test [1], in [2], in test [20], in test [5], in test [6] and in [7] was “inactive” each time. The Potency result in test [9], in test [10], in [11], in test [12], in [13] and in test [19] was “inactive” each time. Also, the Potency entry in test [14], in test [15], in test [17] and in test [18] was “inactive” each time. In addition, the result in test [3] was inactive.

Take `CS(=O)(=O)c1ccc(-c2cn3ccccc3n2)cc1`: the Potency entry in [1], in test [4], in test [5], in test [7], in test [8] and in test [9] was “inactive” throughout. For the same compound, the Potency entry in [10], in test [11], in [12], in test [13], in test [19] and in [14] was “inactive” each time. In addition, the Potency result in test [15], in test [17] and in test [18] was “inactive” each time. The Potency in test [2] is 33.5 µM (active); in test [6] it was 17.8 µM (active). Further, the result in test [3] was inactive.

Turning to `O=C(Oc1ccccc1)c1ccccc1C(=O)Oc1ccccc1`, the Potency result in test [1], in test [2], in test [20], in [4], in test [5] and in test [7] was “inactive” each time. Moreover, the Potency result in test [8], in [9], in test [11], in [12], in test [13] and in test [19] was “inactive” in each case. Further, the Potency result in test [14], in test [15], in test [16], in [17] and in test [18] was “inactive” in each case.
